Screening data: PubChem BioAssay, several laboratories
The list is not random: actives were taken first. Their share in the collection is about 2.3%.
Mcl1 Noxa PPI: Mcl-1/Noxa interaction inhibition; Q07820; TR-FRET Mcl-1/Noxa peptide binding, 2 h; inhibition, % at 21.7 µM; 220,000 tested, 1.5% active; AID 1022;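 active = compounds that cut the protein-peptide binding signal by more than 50% relative to plate controls in a single-dose test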;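 also: His-tagged Mcl-1 with rhodamine Noxa BH3 peptide and terbium anti-His antibody; 0% = Mcl-1 plus Noxa peptide wells and 100% = peptide-only wells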
Target sequence (Q07820 whole entry, looked up): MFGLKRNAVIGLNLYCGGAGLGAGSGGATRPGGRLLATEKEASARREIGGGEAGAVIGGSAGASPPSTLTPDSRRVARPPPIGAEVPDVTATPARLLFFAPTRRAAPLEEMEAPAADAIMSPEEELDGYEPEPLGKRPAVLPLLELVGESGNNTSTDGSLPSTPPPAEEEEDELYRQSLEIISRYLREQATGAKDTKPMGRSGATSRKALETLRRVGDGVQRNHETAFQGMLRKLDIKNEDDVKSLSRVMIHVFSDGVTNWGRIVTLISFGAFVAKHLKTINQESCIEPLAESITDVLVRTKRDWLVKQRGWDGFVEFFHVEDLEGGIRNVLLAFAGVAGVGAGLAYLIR
Mcl-1 Bim block: disrupts Bim peptide binding to human Mcl-1; Q07820; Bead-based flow cytometry, Bim peptide-Mcl-1 binding; inhibition, % at 10 µM; 190,000 tested, 0.1% active; in the data active = inhibition above about 40%;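 also: 0% = no compound tracer wells and 100% = peptide blocker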
Mcl1-Bid inh: Mcl-1/Bid interaction inhibition; Q07820; TR-FRET Mcl-1/Bid-Dy647 peptide binding, 1536-well; 220,000 tested, 0.97% active; inhibition, % at 21.7 µM; AID 1021;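 active = compounds that cut the binding signal by more than half at the single screening dose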;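 also: His-tagged Mcl-1 with europium anti-His antibody binding Bid BH3 peptide; 0% = Mcl-1 plus peptide wells and 100% = peptide-only wells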
GLD-1 TGE inh: GLD-1-TGE RNA interaction inhibition (C. elegans). inhibition, % at 5.96 µM. purified GLD-1 + fluorescein TGE RNA, fluorescence polarization. Q17339. 320,000 tested, 0.44% active. AID 2280;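 active = percent inhibition above a per-plate cutoff, the plate mean of test compounds plus 3 SD, cut at about 30% in these data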;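 also: 0% = DMSO wells with GLD-1 and probe and 100% = wells lacking GLD-1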
MCL1 BIM primary: disrupts human MCL1 binding to BIM-BH3 peptide; Q07820; GST-MCL1 / FITC-Bim-BH3 fluorescence polarization; inhibition, % at 10.9 µM; 320,000 tested, 0.68% active;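 active = inhibition above the mean inhibition of all tested compounds plus 3 SD, set per campaign, cut at about 40% in these data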;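 also: 0% = DMSO wells and 100% = unlabeled Bim-BH3 peptide control; higher means more loss of mP so more displacement of Bim peptide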
BCLXL inh: inhibitors of human Bcl-xL; Q07817; GST-Bcl-xL / FITC-Bim BH3 peptide fluorescence polarization; inhibition, % at 10.9 µM; 320,000 tested, 0.7% active; AID 2129;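 active = inhibition above the mean of all tested compounds plus 3 SD, cutoff set per campaign, cut at about 30% in these data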;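 also: 0% = DMSO wells and 100% = unlabeled Bim-BH3 peptide competitor; inhibitors lower millipolarization by displacing the labeled peptide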
Target sequence (Q07817 whole entry, looked up): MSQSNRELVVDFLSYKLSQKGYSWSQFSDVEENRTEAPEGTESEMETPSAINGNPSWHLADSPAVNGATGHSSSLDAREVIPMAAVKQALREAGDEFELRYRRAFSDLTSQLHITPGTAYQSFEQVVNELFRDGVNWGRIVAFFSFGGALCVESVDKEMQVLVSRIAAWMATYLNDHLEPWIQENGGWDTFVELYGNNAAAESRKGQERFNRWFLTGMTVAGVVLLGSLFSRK
An asterisk follows results filed as active; x = not tested or not shown.

SMILES | Mcl1 Noxa PPI | Mcl-1 Bim block | Mcl1-Bid inh | GLD-1 TGE inh | MCL1 BIM primary | BCLXL inh
CCOc1ccc(C(=O)Nc2cccc(-c3nc4cccnc4o3)c2)cc1Cl | -4 | 0 | 51* | 1 | -9 | -3
O=C1c2ccccc2C(=O)c2c([N+](=O)[O-])ccc(O)c21 | 32 | x | -21 | 4 | 5 | 24
O=C(NC1CCS(=O)(=O)C1)c1cccc(S(=O)(=O)N2CCCC2)c1 (stereo not drawn) | -3 | 2 | -34 | 6 | 0 | 2
CCOc1cc(/C=C2/SC(=S)NC2=O)ccc1OC(=O)c1ccco1 | 57* | -6 | -4 | -1 | 7 | 8
O=C1Nc2ccccc2C1=Nc1ccc(F)cc1 | x | x | x | 6 | 7 | 10
Cc1c(NS(=O)(=O)c2ccc(Cl)c(C(=O)OCC(=O)NCc3ccco3)c2)c(=O)n(-c2ccccc2)n1C | 32 | 1 | -32 | -5 | -3 | -1
CCOC(=O)c1c(NC(=O)Cc2ccccc2)sc2c1CCN(C)C2 | x | x | x | -5 | -7 | -2
C/C=C/c1ccc(OCCCNC(C)CC)c(OC)c1 (stereo not drawn) | 8 | -4 | 59* | 4 | -6 | 3
CCOC(=O)c1[nH]c2c(c1C)C(=O)CC(c1ccco1)C2 (stereo not drawn) | 79* | 0 | 41 | 4 | 5 | 2
COc1ccc(N2Nc3n[nH]c(N)c3N2)cc1 | 56* | 2 | -6 | 7 | 9 | 6
CCn1cc(/C=C/c2cc[n+](C)cc2)c2ccccc21 | x | x | x | 66* | 23 | 41*
C/C=C/c1ccc(OCCCNC2CCCC2)c(OC)c1 | 9 | 0 | 31 | -1 | 10 | 4
O=C(O)c1cc(S(=O)(=O)O)ccc1O | 40 | 0 | 56* | 1 | 1 | 8
Cc1nc(NC(=O)CC(C)C)sc1-c1csc(Nc2ccc(Cl)cc2)n1 | 44 | 64* | 4 | -3 | -9 | -1
CSCCOC(=O)c1[nH]c2c(c1C)C(=O)CC(c1ccco1)C2 (stereo not drawn) | 58* | 0 | -38 | -1 | 10 | 0
N#CCCN(Cc1cccs1)C(=O)c1ccc(Cl)cc1 | 11 | x | -3 | -3 | 1 | 1
CCN(CC)c1ccc(C=C2C(=O)OC(c3ccccc3)OC2=O)cc1 (stereo not drawn) | 6 | 0 | -43 | -4 | -18 | -6
COCCN=c1scc(-c2ccco2)n1/N=C/c1ccc(O)c(O)c1O | 103* | 7 | 3 | -15 | 11 | -15
COc1cccc(C(Nc2ccccn2)c2oc(CO)cc(=O)c2O)c1 (stereo not drawn) | 74* | 0 | 27 | -1 | 26 | 13
Cc1ccc(NC(=O)CCNC(=O)c2ccc(Cl)cc2)cc1C | x | x | x | 9 | 3 | 5
Cn1c(N)c(C(=O)COC(=O)CSc2cccc3cccc(Cl)c23)c(=O)n(C)c1=O | 20 | -2 | -16 | 7 | -2 | 1
CCN(c1ccc(NC(=O)CCc2nc3sc4c(c3c(=O)[nH]2)CCCC4)cc1)C(C)C | x | x | x | 1 | -4 | 3
CCn1cc(CN2CCCC(CO)(Cc3cccc(Cl)c3)C2)cn1 (stereo not drawn) | 3 | -1 | -47 | 3 | 7 | 7
O=C(N/N=C/c1cccnc1)c1cc2ccccc2o1 | -2 | -4 | -13 | 1 | -4 | -1
CC(=O)Nc1ccc2nc(NC(=O)COc3ccc([N+](=O)[O-])cc3)sc2c1 | 56* | -1 | 35 | -2 | 2 | 8
SMILES | Mcl1 Noxa PPI | Mcl-1 Bim block | Mcl1-Bid inh | GLD-1 TGE inh | MCL1 BIM primary | BCLXL inh
O=C(CN1C(=O)/C(=C\c2ccc(F)cc2)Oc2ccccc21)N1CCN(c2ccccn2)CC1 | -22 | -4 | 9 | 1 | 2 | 1
COc1cc(C)ccc1OCCCCN1CC(C)OC(C)C1 (stereo not drawn) | 29 | -2 | 52* | 5 | 5 | 8
CCOC(=O)C1=C(CSc2nc3c(cc2C#N)CCC3)OC(N)=C(C#N)C1c1ccccc1 (stereo not drawn) | 25 | 0 | -29 | -68 | 6 | 13
Cc1ccc(N(CC(=O)N/N=C/c2cc(C)n(-c3ccccc3C)c2C)S(C)(=O)=O)cc1 | -1 | -6 | -59 | 0 | 14 | 8
O=C(CN1CCN(C(=O)c2ccco2)CC1)N1CCc2[nH]c3ccccc3c2C1 | 9 | x | -23 | -17 | 30 | 36*
COc1ccc(OC(C)C(=O)Nc2cccc(OC)c2)cc1 (stereo not drawn) | -3 | -2 | 4 | 12 | -1 | -2
COc1ccc2[nH]c3nc(SCC(=O)NNC(=O)c4ccc(OC)c(OC)c4)nnc3c2c1 | -7 | 0 | -16 | 0 | 14 | 3
O=C(NCCN1C(=O)S/C(=C\c2ccc(OC(F)F)cc2)C1=O)c1cnccn1 | 33 | -3 | -26 | 6 | -8 | 3
CC(=O)NC1=C(NC2CCS(=O)(=O)C2)C(=O)c2ccccc2C1=O (stereo not drawn) | 94* | 3 | -16 | 1 | 20 | 15
COc1ccc(OC)c(Nc2nc(-c3cccc([N+](=O)[O-])c3)nc3ccccc23)c1 | 38 | 0 | 70* | 3 | -5 | 2
O=C(CSc1n[nH]c(-c2ccccc2Cl)n1)NCc1cccc(C(=O)O)c1 | 13 | 19 | -4 | -8 | 5 | 6
CC1=C[C@H]2OC(=O)[C@@H](C)[C@H]2C[C@@H]2[C@H]1C[C@@H](O)[C@@]2(C)O | 2 | x | -29 | 114* | 3 | 1
O=[N+]([O-])c1ccc(O)c2ncccc12 | 73* | -1 | 6 | 8 | 8 | 1
Cn1ncc(S(=O)(=O)Cc2ccccc2)c(Cl)c1=O | 68* | x | -5 | 6 | 24 | 6
COc1cc(/C=N/NC(=O)c2cc(-c3ccco3)nc3ccccc23)cc(OC)c1O | 82* | x | -23 | 2 | 11 | 6
CCCc1ccc(C(=O)/C=C/N(C)C)cc1 | 9 | -1 | -38 | -2 | -3 | -6
CSc1ccccc1NC(=O)c1cc2ncc(Br)cn2n1 | 59* | -1 | -19 | -4 | 12 | 4
CCOC(=O)c1c(NC(=O)C2CCCCC2)sc2c1CCN(C(C)C)C2 | x | x | x | 1 | -1 | 7
COC(=O)CCCC1=CC2=C(c3ccccc3)C(=O)C(C)(OC(=O)C3CCCC3)C(=O)C2=CN1C1CCCC1 (stereo not drawn) | -2 | x | -117 | 10 | 15 | 12
O=C(CCc1nc2ccccc2c(=O)[nH]1)Nc1ccc(F)c([N+](=O)[O-])c1 | 43 | -2 | -33 | 6 | 22 | 30*
CCN(CC)c1ccc(NC2=C(Cl)C(=O)c3ccccc3C2=O)cc1 | 89* | -2 | 7 | 16 | 11 | 12
OCCN(CCO)c1nc(N2CCCCC2)c2nc(N(CCO)CCO)nc(N3CCCCC3)c2n1 | 7 | 1 | -20 | 155* | x | x
CCc1ccc(C(CC(=O)c2ccc(Cl)cc2)C(=O)O)cc1 (stereo not drawn) | 7 | -2 | 96* | 2 | 7 | 8
COC(=O)c1cc(C(=O)c2cc(F)ccc2O)cn2c(=O)c3c(C)c(C)sc3nc12 | 9 | x | -7 | -2 | -2 | 5
CS(=O)(=O)NCc1ccc(C(=O)NCCOc2ccccc2)cc1 | 34 | 2 | 91* | 7 | 4 | 3
COc1cc(C(=O)N[C@H](C(=O)OCC(=O)NC2CCCCCC2)C(C)C)cc(OC)c1OC | x | x | x | 3 | x | x
